Consider five molecules from PubChem BioAssay (NCATS).

Inconclusive results are not listed. Activity calls are given as the source filed them. The call rests on the fitted dose curve; in most records, active means well fitted curve in the direction sought with a large enough effect; inconclusive means small, poorly fitted or top-dose-only effect, or another doubt; inactive means no such curve, though single readings can be large; an effect the other way counts as inactive or inconclusive. Numbered stars: 1 amine (or outer) side, 2 acyl side, 3 side chain; on linkers, the order of the positions; unused ones are H or OH. Bridge positions count the residues as written; N and C are the ends. Square brackets hold non-standard residues; d marks the D form. Peptide text beside a SMILES is read from it. * marks the point of attachment. ξ: configuration not given here. ΔAla(Z-3-ureido) = NC(=O)N/C=C(\N)C(=O)O; X1 = NC1=NCCC(C(N[*:1])C(=O)[*:2])N1; ξβ3hOrn = NCCCC(N)CC(=O)*; Orn = NCCC[CH](N)C(=O)O; Dap = NC[CH](N)C(=O)O

For assay [1], the target named is Luciferin 4-monooxygenase (Photinus pyralis) (UniProt P08659). Put plainly: Biochemical firefly luciferase enzyme assay for NPC (AID 624030). Further: nearly all actives have a fitted effect of over 70% in size. The method in brief: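 Purified P. pyralis luciferase at 10 nM in 50 mM Tris Acetate (final), luminescence read within 5 minutes of enzyme addition to compounds. Activity normalised to PTC124 versus DMSO; concentration-response curves classed by r2, magnitude and activity.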

Assay [2] can be described thus: S16 Schwann cell viability assay (CellTiter-Glo assay) (AID 624031). Further: nearly all actives have a fitted effect of over 70% in size. Summed up:
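Native S16 Schwann cells (rat), serum-containing medium, overnight attachment then 24 h drug exposure at 37 °C/5% CO2. CellTiter-Glo ATP signal; normalized to cell-free and vehicle wells.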

Another assay has as its system AS120. Put plainly: qHTS profiling for inhibitors of Plasmodium falciparum proliferation (AID 504749). Further: nearly all actives have a fitted effect of over 60% in size. Particulars: P. falciparum in erythrocytes, SYBR Green DNA, 72 h; series mostly up to 28.7 µM. The method in brief: (§1)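 P. falciparum-infected erythrocytes (0.3% parasitemia, 2.5% hematocrit) incubated with compound 72 h at 37 C, 5% CO2. Parasite DNA detected by SYBR Green after lysis, overnight at room temperature; normalised to 0.29 uM artemisinin and DMSO.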

A further assay has as its system ATS95. The description is as above. Particulars: P. falciparum in erythrocytes, SYBR Green DNA, 72 h; series mostly up to 28.7 µM. The method in brief:
as §1

The subject of a further assay is CP191. The assay is described as above. Particulars: P. falciparum in erythrocytes, SYBR Green DNA, 72 h; series mostly up to 28.7 µM. Summed up:
as §1

The subject of another assay is CP247. The assay is described as above. As to conditions: P. falciparum in erythrocytes, SYBR Green DNA, 72 h; series mostly up to 28.7 µM. The method in brief: as §1
The next assay has as its system CP250. The assay is described as above. Particulars: P. falciparum in erythrocytes, SYBR Green DNA, 72 h; series mostly up to 28.7 µM. Summed up: as §1
The subject of the next assay is CP262. The description is as above. Particulars: P. falciparum in erythrocytes, SYBR Green DNA, 72 h; series mostly up to 28.7 µM. The method in brief:
as §1

Another assay deals with CP297. Described as above. As to conditions: P. falciparum in erythrocytes, SYBR Green DNA, 72 h; series mostly up to 28.7 µM. Summed up:
as §1

The subject of a further assay is CP335. The description is as above. Particulars: P. falciparum in erythrocytes, SYBR Green DNA, 72 h; series mostly up to 28.7 µM. Summed up: as §1
In the next assay the test system is Dd2. Described as above. Particulars: P. falciparum in erythrocytes, SYBR Green DNA, 72 h; series mostly up to 28.7 µM. The method in brief: as §1
A further assay relates to ECU. Described as above. As to conditions: P. falciparum in erythrocytes, SYBR Green DNA, 72 h; series mostly up to 28.7 µM. The method in brief: as §1
Another assay deals with N140. The assay is described as above. As to conditions: P. falciparum in erythrocytes, SYBR Green DNA, 72 h; series mostly up to 28.7 µM. The method in brief: as §1
Another assay relates to P93_24. The description is as above. Particulars: P. falciparum in erythrocytes, SYBR Green DNA, 72 h; series mostly up to 28.7 µM. Summed up:
as §1

The test system of another assay is PAD. The description is as above. As to conditions: P. falciparum in erythrocytes, SYBR Green DNA, 72 h; series mostly up to 28.7 µM. Summed up:
as §1

The next assay relates to TAB109. The assay is described as above. Particulars: P. falciparum in erythrocytes, SYBR Green DNA, 72 h; series mostly up to 28.7 µM. The method in brief: as §1
The test system of another assay is TAB113. The description is as above. Particulars: P. falciparum in erythrocytes, SYBR Green DNA, 72 h; series mostly up to 28.7 µM. The method in brief:
as §1

For another assay, the system named is TAB165. The description is as above. As to conditions: P. falciparum in erythrocytes, SYBR Green DNA, 72 h; series mostly up to 28.7 µM. The method in brief:
as §1

Assay [3] is described as follows: S16 Schwann cell PMP22 intronic element firefly luciferase assay (AID 624032). Further: nearly all actives have a fitted effect of over 30% in size. The method in brief:
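Rat S16 Schwann cells stably carrying firefly luciferase driven by a PMP22 intronic element, in 10% FBS, treated 24 h at 37 C. ONE-Glo luminescence normalized to PTC124 control and DMSO (0%); curves classed by r2, magnitude and activity.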
Potency means the concentration at half of the fitted maximal effect.

Chain of Luciferin 4-monooxygenase (Photinus pyralis) (P08659 whole entry, looked up): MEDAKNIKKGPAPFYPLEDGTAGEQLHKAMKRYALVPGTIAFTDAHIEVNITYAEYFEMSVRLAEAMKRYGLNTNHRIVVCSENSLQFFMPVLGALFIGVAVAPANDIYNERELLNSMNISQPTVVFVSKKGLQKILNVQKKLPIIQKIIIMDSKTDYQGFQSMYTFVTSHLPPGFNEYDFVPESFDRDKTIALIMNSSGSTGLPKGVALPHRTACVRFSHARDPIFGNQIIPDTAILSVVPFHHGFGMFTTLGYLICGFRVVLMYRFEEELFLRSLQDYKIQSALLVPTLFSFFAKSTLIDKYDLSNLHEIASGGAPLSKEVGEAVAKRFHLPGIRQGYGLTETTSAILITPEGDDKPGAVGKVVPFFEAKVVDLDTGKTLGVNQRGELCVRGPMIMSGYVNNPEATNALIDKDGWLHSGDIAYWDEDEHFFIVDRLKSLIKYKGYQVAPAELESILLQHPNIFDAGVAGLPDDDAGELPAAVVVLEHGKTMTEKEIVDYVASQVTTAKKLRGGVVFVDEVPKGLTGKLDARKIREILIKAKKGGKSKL

As to `O=C(OCC1OC(OC(=O)c2cc(O)c(O)c(OC(=O)c3cc(O)c(O)c(O)c3)c2)[C@@H](OC(=O)c2cc(O)c(O)c(OC(=O)c3cc(O)c(O)c(O)c3)c2)C(OC(=O)c2cc(O)c(O)c(OC(=O)c3cc(O)c(O)c(O)c3)c2)C1OC(=O)c1cc(O)c(O)c(OC(=O)c2cc(O)c(O)c(O)c2)c1)c1cc(O)c(O)c(OC(=O)c2cc(O)c(O)c(O)c2)c1` (stereo not given in full), the Potency is 12.8 µM (active) in [1]; 20.3 µM (active) in assay [2]; 2.51 µM (active) with AS120; 2.82 µM (active) with ATS95; 2.82 µM (active) in the assay on CP191; 2.82 µM (active) in the assay on CP247. Besides, the Potency with CP250 is 2.24 µM (active); in the assay with CP262, 4.26 µM (active); with CP297 it was 3.79 µM (active); in the assay on CP335, 1.69 µM (active); in the assay on Dd2 it was 2.24 µM (active); in the assay on ECU it was 2.24 µM (active). Further, the Potency in the assay with N140 was 2.24 µM (active); with P93_24, 2.51 µM (active); in the assay with PAD it was 3.55 µM (active); with TAB109, 2.82 µM (active); in the assay on TAB113 it was 2.24 µM (active); with TAB165, 2 µM (active).

As for `NCCCC(N)CC(=O)NCC1NC(=O)C(CO)NC(=O)C(N)CNC(=O)C(C2CCN=C(N)N2)NC(=O)/C(=C/NC(N)=O)NC1=O` (stereo not drawn) (H-[Dap]S[Dap](ξβ3hOrn)[ΔAla(Z-3-ureido)][X1]; lactam 1-C; configuration not given here), the Potency result (in [2]; with AS120; with ATS95; in the assay with CP191; in the assay on CP247; with CP250) was “inactive” throughout. Besides, the Potency result in the assay on CP262, in the assay on CP297, in the assay on CP335, in the assay with Dd2, in the assay on ECU and in the assay on N140 was “inactive” each time. Also, the Potency entry with P93_24, with PAD, in the assay with TAB109, in the assay with TAB113 and with TAB165 was “inactive” in each case.

For `NC(=O)CCC1NC(=O)C(Cc2ccccc2)NC(=O)C(Cc2ccc(O)cc2)NC(=O)CCSSCC(C(=O)N2CCCC2C(=O)NC(CCCN=C(N)N)C(=O)NCC(N)=O)NC(=O)C(CC(N)=O)NC1=O` (stereo not given), the Potency result (in assay [1]; in [2]; in [3]; in the assay with AS120; with ATS95; in the assay with CP191) was “inactive” each time. In addition, the Potency result in the assay with CP247, in the assay on CP250, with CP262, in the assay on CP297, in the assay with CP335 and in the assay with Dd2 was “inactive” each time. The Potency result with ECU, with N140, in the assay on P93_24, in the assay with PAD, with TAB109 and with TAB113 was “inactive” in each case. Besides, the Potency entry in the assay on TAB165 is “inactive”.

With `CC(C)CC1NC(=O)C(CCCN)NC(=O)C(C(C)C)NC(=O)C2CCCN2C(=O)C(Cc2ccccc2)NC(=O)C(CC(C)C)NC(=O)C(CCCN)NC(=O)C(C(C)C)NC(=O)C2CCCN2C(=O)C(Cc2ccccc2)NC1=O` (stereo not given) (cyclo(FPV[Orn]LFPV[Orn]L); configuration not given here), in [1], the Potency result was “inactive”. Besides, the Potency is 4.55 µM (active) in assay [2]; 0.642 µM (active) in [3]; 0.0028 µM (active) in the assay on AS120; 0.0009 µM (active) in the assay with ATS95; 0.0028 µM (active) in the assay with CP191; 0.0028 µM (active) with CP247. The Potency in the assay with CP250 was 0.002 µM (active); with CP297, 0.0012 µM (active); in the assay with CP335, 0.0005 µM (active); in the assay on Dd2, 0.0011 µM (active); with ECU it was 0.0032 µM (active); with N140 it was 0.0013 µM (active). The Potency with P93_24 is 0.002 µM (active); with PAD, 0.0008 µM (active); with TAB109, 0.0011 µM (active); in the assay on TAB113, 0.0022 µM (active); in the assay with TAB165, 0.0013 µM (active).

Take `CC(C)CC(NC(=O)C(COC(C)(C)C)NC(=O)C(Cc1ccc(O)cc1)NC(=O)C(CO)NC(=O)C(Cc1c[nH]c2ccccc12)NC(=O)C(Cc1cnc[nH]1)NC(=O)C1CCC(=O)N1)C(=O)NC(CCCN=C(N)N)C(=O)N1CCCC1C(=O)NNC(N)=O` (stereo not given): the Potency result (in [1]; in assay [2]; in [3]; in the assay with AS120; with ATS95; in the assay on CP191) was “inactive” in each case. The Potency result with CP247, in the assay on CP250, in the assay with CP262, in the assay with CP297, in the assay with CP335 and in the assay with Dd2 was “inactive” throughout. Besides, the Potency result in the assay on ECU, with N140, with P93_24, in the assay with PAD, with TAB109 and with TAB165 was “inactive” throughout.
